Screening results from PubChem.
ATXN2 expr inh: reduces ATXN2 reporter expression in HEK-293 cells. HEK-293 ATXN2-luciferase reporter, luminescence, 24 h. Potency, µM (highest dose often 57 µM), actives largely listed as inhibitors. hit rate 0.72% among 360,000; note: nearly all actives have a fitted effect of over 55% in size
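qHTS (up to 57 uM final) was run with 24 h compound exposure of reporter cells at 37 °C. Each well was multiplexed: SteadyGlo luminescence measured ATXN2-luciferase expression after a fluorogenic Gly-Phe-AFC viability readout (25 uM final).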
D3 ag: D3 dopamine receptor (human) agonism; P35462; D3R DiscoveRx beta-arrestin cells, luminescence, 90 min; max activation, %; hit rate 0.58% among 410,000; AID 652048; in the data active = max activation above about 30%
Target sequence (P35462 whole entry, looked up): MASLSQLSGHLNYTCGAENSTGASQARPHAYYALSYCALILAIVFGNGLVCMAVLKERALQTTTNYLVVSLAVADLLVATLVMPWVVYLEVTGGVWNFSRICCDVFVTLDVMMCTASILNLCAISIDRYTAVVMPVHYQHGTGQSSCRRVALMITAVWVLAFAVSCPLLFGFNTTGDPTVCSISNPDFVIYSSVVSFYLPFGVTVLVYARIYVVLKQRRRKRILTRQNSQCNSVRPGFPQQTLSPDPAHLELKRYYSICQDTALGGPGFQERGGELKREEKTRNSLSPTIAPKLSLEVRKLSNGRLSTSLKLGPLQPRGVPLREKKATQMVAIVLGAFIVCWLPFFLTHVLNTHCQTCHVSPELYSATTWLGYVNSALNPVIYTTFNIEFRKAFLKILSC
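Cells at 1500/well, incubated overnight, then treated with pinned compounds (dopamine as control) for 90 min at 37 degrees C. DiscoveRx reagent added for 30 - 60 minutes at room temperature; luminescence read.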
ATXN viability: cell viability loss in ATXN counter-screen; S2 cells (HEK-293 line with an ATXN2-luciferase reporter) viability, CellTiter-Fluor protease fluorescence, 24 h; hit rate 0.49% among 400,000; Potency, µM (top dose mostly 56.7 µM), hits mostly cytotoxic; note: nearly all actives have a fitted effect of over 40% in size
D3 antag: antagonists of human D3 dopamine receptor; P35462; AID 652054; max response, negative = inhibition, %; hit rate 2.5% among 360,000; D3R cells, DiscoveRx beta-arrestin luminescence, antagonist mode; hits give low values; in the data active = max response below about -50%; inconclusive = no clear call, values can overlap the other calls
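Cells plated overnight at 1500 cells/well, then exposed to library compounds with dopamine controls for 90 minutes at 37 degrees C. DiscoveRx reagent added for 30–60 minutes at room temperature; luminescence read, quantitative HTS format.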
Integrin act MD: activators of alpha7 integrin expression for muscular dystrophy | alpha7betagal myoblasts, beta-gal FDG fluorescence, 48 h | Potency, µM (highest dose often 38.3 µM), hits mostly activators | hit rate 0.064% among 350,000 | AID 624291; note: nearly all actives have a fitted effect of over 60% in size
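alpha7betagal+/- myoblasts (passage 13, 250/well) treated 48 h at 37C with compounds at 1:260 dilution of DMSO stock. Lysed, then beta-galactosidase activity read as FDG fluorescence (ex 480/em 540) after 30 min, with pre-read for autofluorescence.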
IL1B secr inh: blocks inflammasome-driven IL-1 beta release. THP-1 LPS/ATP IL-1B secretion, AlphaLISA, 16 h; hits give low values. activity change, % at 57.5 µM. hit rate 4.7% among 360,000; in the data active = activity change below about -50%; inconclusive = mostly about -30% to -49%
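Secreted IL-1B measured by AlphaLISA bead assay after 16 h compound exposure of THP-1 cells; compounds (final up to 57.5 uM) added 1 h before LPS (250 ng/mL) and ATP (1.25 mM) stimulation; lower signal means less secretion.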
Hits are given with their value; – = inactive; ? = inconclusive; · = no result shown; [ ] = remark or other dose. Hits are enriched below; roughly 7% of the tested compounds scored in any of these assays. Unless noted, calls come from the whole dose curve; as a rule, active = well fitted curve in the direction sought with a large enough effect; inconclusive = small, poorly fitted or top-dose-only effect, or another doubt; inactive = no such curve, though single readings can be large; an effect the other way counts as inactive or inconclusive.

SMILES	ATXN2 expr inh	D3 ag	ATXN viability	D3 antag	Integrin act MD	IL1B secr inh
Cc1cc(C)c2oc(C(=O)Nc3nnc(C(C)C)s3)cc(=O)c2c1	·	–	–	–	–	–
Cc1ccc(/C=C2\SC(=S)N(CC(=O)Nc3cccnc3)C2=O)cc1	–[11.3 µM]	–	–	–	–	–
C#CCOCCOCCOCCNc1nc(N2CCOCC2)nc(N2CCN(C(=O)CCCCCCCCCCNC(=O)[C@@H]([C@H](C)CC)n3cc(CCCCCN)nn3)CC2)n1	?	–	?	–	–	–
Cc1cc(Cl)cc(C)c1OCCCCn1ccnc1	–	–	–	–	–[7.66 µM]	–
CC1(C)C(=O)N(CCN2CCC(C(=O)c3ccc(F)cc3)CC2)c2ccccc21	–	–	–	-84	·	–
COc1ccc(C(=O)NCCSc2ccc(C)cc2)cc1	–	–	–	–	–	–
C/C(=N/NC(=O)Cc1cccs1)c1ccco1	–	–	?	–	–	–
Cc1ccc2oc(C(=O)NC3CCS(=O)(=O)C3)cc(=O)c2c1 (stereo not drawn)	–	–	–	–	–	–
CCc1cccc(C)c1Nc1nn2c(=O)c3ccccc3nc2s1	·	–	·	·	·	·
O=C(NC1CCCC1)c1cc(=O)[nH]c2ccccc12	·	33.3	–	–	–	–
O=C(NCCc1nc2ccccc2[nH]1)/C(=C/c1ccc2c(c1)OCO2)NC(=O)c1ccc(Cl)cc1Cl	–	–	–	–	–	-99
CCCNC(=O)c1onc(CSc2ccc(Cl)cc2)c1C(=O)NCCOC	–	–	–	?	–	–
CCN(c1ccc(C)cc1C)S(=O)(=O)c1nnc(NC(=O)C(C)C)s1	–	–	–	–	–	–
CCC(CC)C(=O)Nc1c(C(=O)N2CCN(c3ccccc3)CC2)oc2ccccc12	·	–	–	–	13µM	–
Cn1c(/C=C/c2cccc([N+](=O)[O-])c2)c([N+](=O)[O-])c(=O)n(C)c1=O	?	–	–	?	–	-107.1
CN(Cc1ccccc1)C(=O)[C@@H]1CCCN1C(=O)[C@@H]1CCCN1C(=O)c1cccc2ccccc12	–	–	?	-50	·	–
Cc1[nH]n(-c2ccccc2)c(=O)c1/C=N\NC(=O)C1COc2ccccc2O1 (stereo not drawn)	?	–	–	–	–	–
Cc1ccnc(NCc2cc(Cl)cc(Cl)c2O)c1	·	–	?	–	–	–
COc1ccc(CC2(CO)CCN(Cc3ccc4nsnc4c3)CC2)cc1	–	–	–	-73	–	–
CCCCN(C)Cc1cc(=O)oc2cc3c(cc12)CCCC3	–	–	·	-91	–	–
OCCSc1nc(-c2ccccc2)nc2ccc(F)cc12	·	–	–	–	–	–
O=C(O)c1cccc(NS(=O)(=O)c2cccc(C(=O)Nc3ccccc3[N+](=O)[O-])c2)c1	·	–	–	–	–	–
CC(C)C[C@H]1CN([C@@H](Cc2ccccc2)CN2CCC[C@H]2CN2C(=O)C(=O)NC[C@@H]2Cc2ccc(O)cc2)C(=O)C(=O)N1CC1CCCCCC1	?	–	?	–	·	-89
COc1ccc(C2CC(c3ccccc3Cl)=NN2c2ccc(S(N)(=O)=O)cc2)cc1 (stereo not drawn)	?	–	·	?	–	?
CC1O[C@@H](OCC2O[C@@H](Oc3cc(O)c4c(c3)OC(c3ccc(O)cc3)CC4=O)[C@H](O)[C@@H](O)[C@@H]2O)[C@H](O)[C@H](O)[C@H]1O (stereo partly drawn)	–	–	–	-58	–	–
Cc1ccccc1NC(=O)Cc1nc(COC(=O)c2cccc(C)c2O)cs1	–	–	–	–	–	–
Cc1ccccc1/C=C/C1=NCCN1	–	–	?	?	·	-92
Cc1ccc(OCCn2c(Br)nc3c2c(=O)n(C)c(=O)n3C)cc1	–	35	–	–	–	–
COc1ccccc1NS(=O)(=O)/C=C/c1ccccc1	–	–	–	–	–	–
